# Bioassay records deposited in PubChem BioAssay by several laboratories.
# CHT block = inhibits the human high affinity choline transporter. CHT-expressing cells, membrane potential dye, choline response; hits give low values. B-score at 10 µM. 310,000 compounds, 0.86% hits;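 active = B-score over 3 SD under the library average, and starting fluorescence ratio not unusually high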;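 note: choline stimulus applied at its EC90 after an EC20 pre-addition; B-score computed on integrated fluorescence ratio after choline addition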
# Target sequence (Q9GZV3 whole entry, looked up): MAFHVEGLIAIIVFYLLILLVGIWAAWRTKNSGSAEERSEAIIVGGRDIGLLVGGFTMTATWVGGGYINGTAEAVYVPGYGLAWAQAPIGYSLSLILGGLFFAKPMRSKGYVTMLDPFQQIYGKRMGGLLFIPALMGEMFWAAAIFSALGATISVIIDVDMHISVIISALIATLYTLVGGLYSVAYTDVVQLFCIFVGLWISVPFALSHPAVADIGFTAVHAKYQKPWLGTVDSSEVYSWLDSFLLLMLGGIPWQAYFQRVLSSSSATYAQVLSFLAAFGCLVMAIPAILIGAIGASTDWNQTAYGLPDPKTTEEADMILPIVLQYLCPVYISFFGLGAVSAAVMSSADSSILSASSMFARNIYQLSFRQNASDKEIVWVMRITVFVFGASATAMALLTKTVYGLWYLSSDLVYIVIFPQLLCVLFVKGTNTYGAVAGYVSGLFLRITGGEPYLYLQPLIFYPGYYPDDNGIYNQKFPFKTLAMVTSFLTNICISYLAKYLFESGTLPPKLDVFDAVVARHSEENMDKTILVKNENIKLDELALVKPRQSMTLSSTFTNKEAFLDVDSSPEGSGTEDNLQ
# EP2 modulator = modulators of human EP2 prostaglandin E2 receptor | P43116 | EP2-expressing cells, cAMP HTRF FRET, PGE2 co-stimulation | induction, % at 25 µM | 260,000 compounds, 0.83% hits | AID 940;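 active = compounds whose cAMP rise, as percent of the full-agonist control response, exceeds 60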;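 note: rat C6 glioma line stably carrying human EP2 under a CMV promoter; the protocol text gives 20 µM as final concentration; 100% = response of wells given 1 µM PGE2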
# CHT allo act = allosteric activators of human choline transporter CHT | Q9GZV3 | CHT-expressing cells, membrane potential dye, choline EC20; hits give high values; LV-AA mutant CHT in HEK293 cells | B-score at 10 µM | 310,000 compounds, 0.49% hits;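 active = initial fluorescence not abnormally high and integrated response B-score, plate-corrected, over 3 SD above library mean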
# EP2 antag = inhibitors of human EP2 prostaglandin E2 receptor; 260,000 compounds, 0.52% hits; inhibition, % at 25 µM; C6 glioma cells expressing human EP2, cAMP TR-FRET; cells stimulated with saturating PGE2;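 active = percent inhibition above 40 after rounding to a whole number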;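 note: rat C6 glioma host cells with rolipram phosphodiesterase inhibitor present; the protocol text gives 20 µM as final concentration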
# CHT block conf = confirmation of human choline transporter CHT inhibitors | shares compounds with CHT block | CHT-expressing cells, choline membrane potential dye; LV-to-AA substituted CHT, HEK293 cells | CHT activity remaining % of control (hits give low values), % at 10 µM | 2,400 compounds, 70% hits;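 active = choline transporter activity left, mean of duplicates at 10 µM, below buffer-only control mean minus 3 SD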;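 note: depolarization triggered by choline at its EC90 following an EC20 pre-addition; 0% = hemicholinium-3 full block and 100% = buffer-only control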
# HEK293 MPD ctr = CHT inhibitor counter-screen hit in parental HEK293 cells; 2,400 compounds, 4% hits; membrane potential dye, choline response; active = decrease or increase beyond buffer ±3SD; shares compounds with CHT block; membrane potential ratio readout (active if shifted either direction beyond buffer ±3SD; no single direction) at 10 µM;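 note: parental cells lack the transporter so any hit is non-specific; ratio is peak minus trough fluorescence over baseline after EC90 choline challenge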
# The depositor's hits bear a star; i = inactive; · = no result given; ! = not confirmed by another sample. This is a sample that favours compounds with a hit; in the whole collection about 2% have one here.
SMILES,CHT block,EP2 modulator,CHT allo act,EP2 antag,CHT block conf,HEK293 MPD ctr
Cc1cccc(NC(=O)CN(C)S(=O)(=O)c2ccc(-c3ccc(=O)[nH]n3)s2)c1C,-6.35*,·,i,·,i,i
CN(NS(=O)(=O)c1ccc(Br)cc1)c1nc(C(F)(F)F)nc2ccccc12,-5.61*,-64.9,i,10.7,i,i
COC(=O)COC(=O)Cc1c(C)n(C(=O)c2ccc(Cl)cc2)c2ccc(OC)cc12,·,-13.1,·,7.5,·,·
O=C(N/N=C/c1ccco1)c1ccccc1OCc1ccccc1Cl,i,41.2,i,7.7,·,·
CC(=O)Nc1ccc(NC(=O)CSc2nnc(-c3ccccc3)n2C)cc1,·,-21.9,·,11.8,·,·
Cc1ccc(NC(=S)N(Cc2cc3cc4c(cc3[nH]c2=O)OCCO4)C2CCCC2)cc1,·,-27.6,·,7.6,·,·
O=[N+]([O-])c1cc(NS(=O)(=O)c2ccc(Cl)nc2)ccc1Cl,-6.17*,·,i,·,42.3%*,i
Cn1c(=O)c2c(nc(CN3CCOCC3)n2CCc2ccccc2)n(C)c1=O,-5.03*,12.2,i,8.0,i,i
CCOc1ccc(-n2c(SCc3nc(-c4cccs4)no3)nnc2-c2ccncc2)cc1,-4.98*,11.3,i,5.0,i,i
Cc1ccccc1N(CC(=O)Nc1ccc2c(c1)OCO2)S(C)(=O)=O,·,-45.7,·,7.2,·,·
CCCC(c1nnnn1Cc1ccco1)N(Cc1cc2cc(C)cc(C)c2[nH]c1=O)CC1CCCO1 (stereo unspecified),·,-3.2,·,9.7,·,·
O=C(NCCCN1CCOCC1)c1ccc2c(=O)n(-c3ccc(F)c(Cl)c3)c(=S)[nH]c2c1,-10.5*,·,i,·,21.2%*,i
Cc1ccc2sc(C)[n+](C)c2c1C,·,6.3,·,11.4,·,·
O=C(NCCCN1CCOCC1)c1ccc(Cl)c(S(=O)(=O)N2CCCCCC2)c1,-8.28*,0.4,i,2.0,36.5%*,i
CCOC(=O)c1[nH]ncc1CN1CCCC(C(=O)c2ccc(C(C)(C)C)cc2)C1 (stereo unspecified),-8.85*,-41.3,i,11.5,i,i
CC1CCC(NC(=O)c2ccc(NC3=NC4CS(=O)(=O)CC4S3)cc2)CC1 (stereo unspecified),-5.99*,·,i,·,33.9%*,i
Oc1c(/C=N/c2ccccn2)sc2ccccc12,-8.2*,-51.9,i,4.7,i,i
CCCCSc1nc(C)cc(C)c1S(=O)(=O)c1ccccc1C,-7.57*,56.3,i,11.8,i,i
CCOc1ccc(NC(=O)Cn2nc(-c3ccccc3Cl)n(CC)c2=S)cc1,i,11.2,i,18.2,i,i
CCc1nn(CC(=O)N(C)OC)c(=O)c2cc3oc(C)cc3n12,·,4.9,·,11.4,·,·
COCCCn1c(SCC(=O)NC2CCCCC2)nnc1-c1ccoc1C,·,13.7,·,10.8,·,·
CC(C)(C)C(=O)NNC(=O)c1cc2sccc2s1,-5.79*,1.8,i,9.5,i,i
O=C1NC(=O)C(Cc2ccccc2)S1 (stereo unspecified),·,-5.9,·,6.0,·,·
Cc1ccc(C)c(N(C(=O)c2csnn2)C(C(=O)NC2CCCC2)c2ccc(C)o2)c1 (stereo unspecified),·,-25.6,·,5.7,·,·
CCCCCn1c(N)c(-c2nc3ccccc3s2)c2c([N+](=O)[O-])nn(C)c(=O)c21,-6.33*,-22.2,i,8.3,i,i
SMILES,CHT block,EP2 modulator,CHT allo act,EP2 antag,CHT block conf,HEK293 MPD ctr
CCOc1cc2c(cc1CN(Cc1ccc3c(c1)OCO3)CC(C)O)CCC2 (stereo unspecified),·,14.0,·,7.2,·,·
COc1ccc(N(CC(=O)N2CCC(C(N)=O)CC2)S(C)(=O)=O)cc1,·,12.8,·,6.3,·,·
COc1ccc(-n2c(=S)[nH]c3cc(C(=O)NCCCN4CCOCC4)ccc3c2=O)cc1,-5.24*,·,i,·,47.2%*,i
CC(C)NC[C@H](O)c1ccc(O)c(O)c1,i,76.0*!,i,11.3,39.0%*,i
Cc1ccc(S(=O)(=O)N2CCCCC2C(=O)N2CCN(Cc3ccccc3)CC2)cc1 (stereo unspecified),-7.86*,-3.5,i,5.3,36.7%*,-8.61*
O=C(O)/C=C/C=C/c1ccc2c(c1)OCO2,·,-9.9,·,8.5,·,·
OC[C@@H](O)[C@@H](O[C@@H]1O[C@H](CO)[C@@H](O)[C@H](O)[C@H]1O)[C@H](O)[C@@H](O)CO,·,17.4,·,10.8,·,·
Cc1ccc(Cn2c(=N)n(CC(O)COc3ccccc3)c3ccccc32)cc1 (stereo unspecified),-8.17*,-21.8,i,-4.7,37.6%*,i
O=C(COc1cccc(NC(=O)c2cccs2)c1)Nc1ccc(Br)cc1,·,-65.3,·,21.0,·,·
CC(=O)Nc1ccc(S(=O)(=O)NCC2CCCO2)cc1 (stereo unspecified),i,·,i,·,·,·
COc1ccc(CNC(=O)CN(C(=O)Cn2nnc(-c3ccccc3F)n2)c2ccc(C)cc2)cc1,-5.2*,-0.7,i,5.4,i,i
Cc1ccc(Nc2nnc(C3C(=O)N(C)C4(C)CC3c3cc(Br)ccc3O4)s2)cc1 (stereo unspecified),-5.49*,4.8,i,1.0,i,i
CCCN(C(=O)CC)c1nnc(-c2ccc(OCC)cc2)s1,·,-34.7,·,8.8,·,·
FC(F)(F)c1nc(NCc2cccs2)c2nnn(Cc3ccccc3Cl)c2n1,·,21.7,·,7.5,·,·
CCCCCCn1c(N(CC)CC)nc2c1c(=O)[nH]c(=O)n2C,-6.37*,33.2,i,11.9,i,i
O=C(CSCc1nc2ccccc2[nH]1)N1CCN(c2ccc(F)cc2)CC1,-5.01*,5.7,i,25.8,i,i
Cc1cccc(OCC(=O)NC(=S)NNC(=O)c2ccncc2)c1,i,·,i,·,·,·
CC(=O)c1cc2c(cc1NS(=O)(=O)c1ccc(Br)cc1)OCO2,·,-10.2,·,6.6,·,·
O=C(CC1CCCCC1)N1CCC[C@H](Cn2nc(-c3cccs3)ccc2=O)C1,·,-45.3,·,3.0,·,·
Cn1c(=NCC(O)COc2ccccc2)sc2ccccc21 (stereo unspecified),-18.8*,-36.5,i,7.7,8.9%*,i
O=C1C(C=NCCCn2ccnc2)=C(O)c2ccccc21,i,·,i,4.8,·,·
CC1=CN2C(=NC(=O)CC2(C)C(=O)N(CC(=O)NC2CCCC2)C2CCCC2)C=C1 (stereo unspecified),·,19.8,·,9.6,·,·
COc1ccc(OCCSc2nnnn2C2CCCCC2)cc1,-11.5*,-6.6,i,7.2,i,i
Cc1ccc(S(=O)(=O)NNC(=O)c2sc3nc(C)cc(C)c3c2-n2cccc2)cc1,-4.97*,38.4,i,8.7,i,i
CCn1c(=O)cc(OCC(=O)NC(C)c2ccc3c(c2)OCCO3)c2ccccc21 (stereo unspecified),-9.49*,-19.6,i,4.5,18.1%*,i
O=C(c1ccccc1Cl)n1c(=O)oc2ccccc21,·,50.3,·,11.2,·,·
